Results filed as inconclusive are left out. Calls of active or inactive are those of the source. Calls come from the whole dose curve; as a rule, active = well fitted inhibition curve with a large enough effect; inconclusive = small, poorly fitted or top-dose-only effect; inactive = no such curve, though single readings can be large or run the other way.

Chain of Nuclear receptor ROR-gamma (Homo sapiens) (P51449 whole entry, looked up): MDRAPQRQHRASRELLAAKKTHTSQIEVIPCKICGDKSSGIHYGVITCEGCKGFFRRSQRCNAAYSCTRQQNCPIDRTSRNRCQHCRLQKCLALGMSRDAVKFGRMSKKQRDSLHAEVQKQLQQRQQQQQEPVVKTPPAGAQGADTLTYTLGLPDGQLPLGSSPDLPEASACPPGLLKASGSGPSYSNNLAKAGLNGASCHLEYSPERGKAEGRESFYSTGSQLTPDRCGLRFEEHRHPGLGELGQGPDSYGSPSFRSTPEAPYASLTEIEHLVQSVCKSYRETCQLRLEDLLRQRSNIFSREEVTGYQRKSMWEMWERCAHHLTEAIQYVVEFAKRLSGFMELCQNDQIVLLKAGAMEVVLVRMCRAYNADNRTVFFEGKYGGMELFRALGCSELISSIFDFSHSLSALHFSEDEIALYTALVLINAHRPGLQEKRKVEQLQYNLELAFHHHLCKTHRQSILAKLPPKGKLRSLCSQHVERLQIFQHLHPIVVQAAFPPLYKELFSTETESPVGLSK

The assay concerns the target Nuclear receptor ROR-gamma (Homo sapiens) (UniProt P51449). Briefly: qHTS assay for small molecule antagonists of the retinoid-related orphan receptor gamma (ROR-gamma) signaling pathway (AID 651802). Note: nearly all actives have a fitted effect of over 60% in size. Particulars: ROR-gamma antagonist cell reporter assay; series mostly up to 92.2 µM. From the text:
National Center for Advancing Translational Sciences [NCATS]
NIH Chemical Genomics Center [NCGC]
National Institutes of Environmental Health Sciences [NIEHS]
National Toxicology Program [NTP]
Nuclear steroid hormone receptors are involved in many biological processes including inflammatory responses, cell proliferation, and apoptosis. Environmental factors or compounds disrupting these nuclear receptor pathways and gene expression may promote susceptibility to immunotoxicants and autoimmune diseases. One important group of these expression factors are the retinoid-related orphan receptors. To assess compounds that may interfere with the retinoid-related orphan receptor gamma (ROR-gamma) transcription factor, a cell-based luciferase assay was used.
The CHO cell-based assay utilizes a TET-inducible ROR expression factor and ROR response element-LUC reporter gene. Reporter activity was induced using doxycycline and measured after 16hr incubation. Luminescence was read using Viewlux (PerkinElmer), where a decrease in reporter activity would show a decrease in luminescence.
1,000 cells in 4 uL/well were dispensed into white wall/solid bottom 1536-well plates using a Multidrop Combi (Thermo Scientific) dispenser. Following transfer of 23 nL compound or DMSO vehicle by a pin tool, the plates were treated with 1 ul doxycycline to induce reporter gene activity. After 16hr incubation at 37C and 5% CO2, 5uL one-glo (promega) was added to each plate and following 30 min incubation at room temperature, luminescence was quantified on a ViewLux (PerkinElmer) plate reader.
With `CC(=O)OCC(COC(C)=O)OC(C)=O`, the result was inactive.

Regarding `CCCCCCCC(=O)OCC(COC(=O)CCCCCCC)OC(=O)CCCCCCC`, the compound was classed as inactive.

With `CCCC(O)C(CC)CO` (centres undefined), the compound was called inactive.

Consider `Nc1ccc(S(=O)(=O)c2ccc(N)cc2)cc1`, for which the compound was classed as inactive.

`O=C(c1ccccc1)C(O)c1ccccc1` (centres undefined): the compound was called inactive.

For `CC(=O)Nc1ccc(C(=O)O)cc1`, the call was inactive.

`CCCCCC(N)=O`: the result was inactive.

On to `O=C1C(c2[nH]c3ccccc3c2O)=Nc2ccccc21`, for which the compound was called inactive.

In the case of `O=C1c2cccc(O)c2C(=O)c2c(O)cccc21`, the compound was classed as inactive.

As to `CCCCOC(=O)c1ccc(N)cc1`, the outcome was inactive.

Consider `Cc1cc(=O)[nH]c(=S)[nH]1`, for which the call was inactive.

As for `CCN(CC)C(=O)c1cccc(C)c1`, the result was inactive.

In the case of `Cc1c(N(C)C)c(=O)n(-c2ccccc2)n1C`, the result was inactive.

Consider `CC(=O)NS(=O)(=O)c1ccc(N)cc1`, for which the outcome was inactive.

The values are drawn from PubChem BioAssay (NCATS).
